# Bioassay records: PubChem, The Scripps Research Institute Molecular Screening Center
# The list is not random: actives were taken first. Their share in the collection is about 3.5%.
# MITF inh – human MITF inhibition, primary screen. AID 1259374. inhibition, % at 2.6 µM. AlphaScreen MITF homodimerization, bead proximity signal. hit rate 0.91% among 650,000. O75030; in the data active = inhibition above about 50%;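 also: 0% = vehicle wells with protein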
# Target sequence (O75030 whole entry, looked up): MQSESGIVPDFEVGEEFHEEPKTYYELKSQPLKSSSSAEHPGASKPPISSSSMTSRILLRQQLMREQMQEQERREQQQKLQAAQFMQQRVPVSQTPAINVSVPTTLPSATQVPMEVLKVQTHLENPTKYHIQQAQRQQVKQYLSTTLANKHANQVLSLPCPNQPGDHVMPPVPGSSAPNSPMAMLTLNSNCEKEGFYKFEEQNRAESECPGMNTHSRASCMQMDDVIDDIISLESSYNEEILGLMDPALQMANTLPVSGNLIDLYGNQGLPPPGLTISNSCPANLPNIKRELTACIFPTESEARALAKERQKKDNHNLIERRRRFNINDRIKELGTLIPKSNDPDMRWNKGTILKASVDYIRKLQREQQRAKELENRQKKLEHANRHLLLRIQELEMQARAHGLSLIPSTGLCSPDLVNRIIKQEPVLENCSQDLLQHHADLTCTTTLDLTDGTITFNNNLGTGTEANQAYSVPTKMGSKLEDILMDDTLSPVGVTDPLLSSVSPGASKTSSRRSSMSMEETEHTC
# TEAD-YAP inh – TEAD-YAP interaction inhibition. inhibition, % at 9.12 µM. hit rate 1.4% among 640,000. HEK-TIYL cells, TEAD-Gal4/YAP UAS-luciferase luminescence; in the data active = inhibition above about 32%;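 also: 0% = median of test compound wells and 100% = reference inhibitor wells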
# GPR151 ag – activates the human receptor GPR151; hit rate 1% among 650,000; activation, % at 11.2 µM; Q8TDV0; AID 1508602; PathHunter beta-arrestin GPR151 cells, luminescence; in the data active = activation above about 4.9%;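 also: 0% = median of compound wells and 100% = cells with positive control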
# FBW7 act – human FBW7 E3 ligase activation, primary screen | AlphaScreen FBW7–phospho-cyclin E peptide binding, activator screen | normalized activity (activation), % at 26.1 µM | hit rate 0.13% among 650,000 | AID 1259310 | Q969H0; in the data active = normalized activity above about 1.9%;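 also: purified mutant Fbw7 with reduced substrate affinity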
# An asterisk follows results filed as active; . = not tested or not shown.
SMILES,MITF inh,TEAD-YAP inh,GPR151 ag,FBW7 act
Cc1ccc2cc3c(nc2c1C)OC(C)C(=O)N(Cc1cccnc1)C3 (configuration not stated),10,34*,-1,0
CCOC(=O)COc1ccccc1C1CC(=O)Nc2c1ccc1ccccc21 (configuration not stated),10,-3,0,0
Cc1ccccc1C1C(/C=c2/sc3nc4ccccc4n3c2=O)=C(c2cccs2)Oc2ccccc21 (configuration not stated),2,-3,0,0
CCOC(=O)c1cccc(C(=O)NC2=NN(c3ccccc3)C(=O)C2)n1,-25,0,1,51*
O=C(NC1CCN(Cc2ccccc2)CC1)c1ccc(Cn2nnc3ccccc3c2=O)cc1,4,35*,-1,0
CCC(=O)Nc1ccc(C2=NNC(=NC3CC3)SC2)cc1,-2,51*,-3,0
CN(C)c1ccc(/C=N/NC(=S)Nc2cccc(C(=O)O)c2)cc1,-7,64*,1,0
O=C(CCc1ccccc1)NCc1nc(-c2ccncc2)n[nH]1,8,-10,0,0
Cn1c(CS(=O)(=O)c2ccccc2)c(C#N)c2ccccc21,-11,34*,1,0
Cc1sc2nc(C(Cl)Cl)[nH]c(=O)c2c1C,-2,0,-1,0
NC(=O)c1nc(-c2cc(Br)ccc2O)nc2c1[nH]c(=O)n2-c1ccc(F)cc1,0,-5,0,0
COc1cc2nc(NC(=O)C3=COCCO3)sc2cc1OC,8,-26,-6,1
NC(=O)c1ccccc1NC(=S)NC(=O)c1ccc([N+](=O)[O-])cc1,-3,2,0,0
Cn1/c(=N\N=C/c2ccc(O)cc2)sc2ccccc21,10,-22,2,1.9*
CSc1nsc(SC)c1NC(=O)OC1CCCC1,11,7,-1,0
Nc1nc(Nc2ccccc2)cc(-c2ccccc2)n1,5,2,-1,0
O=C(CSc1nnc(-c2ccccc2)n1-n1cccc1)Nc1nccs1,3,38*,0,0
CCC/C(C)=C/Cc1c(O)c2c(c(C)c1OC)COC2=O,18,66*,0,0
Cc1cc(C)nc(SCC(=O)OCC(=O)Nc2nnc(C)s2)n1,-2,-7,-2,0
CCOc1cc(/C=C2/C(=O)N(c3ccc(I)cc3)N=C2C)ccc1O,17,11,0,0
COc1ccc(Nc2nc(Cl)c(C(F)(F)F)c(Cl)c2Cl)cc1,13,-2,2,0
Cc1ccc(OCC(=O)N/N=C\c2ccccc2F)c([N+](=O)[O-])c1,10,1,-1,1
O=c1c(Cl)c(Cl)cnn1Cc1ccccc1Cl,13,33*,1,1
CC(C)(C)OC(=O)N/N=C\c1cccc(/C=N/NC(=O)OC(C)(C)C)c1,13,65*,-2,1
NN1C(=O)/C(=C\c2ccco2)SC1=S,75*,2,-1,0
SMILES,MITF inh,TEAD-YAP inh,GPR151 ag,FBW7 act
COc1ccc(Br)cc1C(=O)N/N=C/c1cccc(OC)c1O,10,22,1,0
C=CCOC(=O)c1[nH]c2c(c1C)C(=O)CC(c1cccs1)C2 (configuration not stated),-9,49*,1,0
CN(C)c1ccc(CN2CCN(CCO)CC2)cc1,77*,-5,1,0
O=C(Nc1ccc(Nc2cc(-n3ccnc3)ncn2)cc1)c1ccccc1Cl,-3,41*,1,0
COCCN1C(C)=CC(=C2C(=O)NC(=S)NC2=O)C=C1C(F)(F)F,2,45*,0,0
COc1ccc(N=c2oc3ccccc3cc2-c2nc3ccccc3[nH]2)cc1,10,38*,-10,0
Cc1ccccc1C1C(C#N)=C(N)N(N(C)C)C2=C1C(=O)CCC2 (configuration not stated),-10,-33,1,0
N#Cc1ccc(-c2cnc3ccc(NCCc4ccccn4)nn23)cc1,13,63*,-1,2
Cc1cccc(C)c1OCC(=O)N/N=C/c1ccccc1F,10,37*,0,0
COc1cccc(NC(=O)CN(C)CC(=O)Nc2ccc(-c3ccccc3)cc2)c1,-1,-7,1,0
CC(=O)c1ccc(NC2=C(Cl)C(=O)c3ccccc3C2=O)cc1,2,49*,-1,0
Cc1ccc(O)c(/C=N\NC(=O)c2cnccn2)c1,33,-34,-1,-1
CS(=O)(=O)N(CC(=O)Nc1cccc(F)c1)c1ccccc1F,-4,-1,5,0
COc1cc(CCC(=O)Nc2nnc(C)s2)cc(OC)c1OC,2,55*,1,0
COc1cc(NS(=O)(=O)c2ccc(Cl)cc2)c(OC)cc1Br,21,34*,0,0
NNc1nc(Nc2ccccc2)nc(Nc2ccccc2)n1,4,35*,-1,-1
O=C(O)CCN1C(=O)/C(=C\c2ccccn2)SC1=S,8,26,1,0
CN(C)Cc1c(C(=O)N/N=C/c2ccc(O)cc2O)nnn1-c1nonc1N,15,24,0,-1
COc1ccc(/C(O)=C2/C(=O)C(=O)N(CCCC(=O)O)C2c2ccccc2Cl)cc1 (configuration not stated),15,-5,-1,0
Cc1ccc(C)c(CSc2nc3[nH]ncc3c(=O)[nH]2)c1,10,37*,1,0
Cc1nnsc1C(=O)N1CCC(c2ccccc2)C1 (configuration not stated),13,-4,-1,0
Cc1cccc(-c2nnc(NC(=O)c3ccccc3F)s2)c1,14,-64,0,1.9*
Cc1cccc(-n2nc3c(c2NC(=O)CCc2ccccc2)CSC3)c1C,-5,1,2,0
CCOC(=O)c1cnc(SCc2ccc(Br)cc2)nc1N,-8,-25,0,0
N#Cc1ccccc1S(=O)(=O)NCC(=O)Nc1ccc2c(c1)OCO2,4,44*,0,0
CCCCOc1ccc(/C=C2\C(=O)ON=C2c2ccc(Cl)cc2)cc1,24,9,-1,0
NC(=S)N1N=CCC1(O)C(F)(F)F (configuration not stated),36,53*,-1,0
Cc1ccc(CC(=O)Nc2ccncc2)cc1,9,42*,1,0
C[C@H](CCC(=O)O)[C@H]1CC[C@H]2[C@@H]3[C@@H](O)C[C@@H]4C[C@H](O)CCC4(C)[C@H]3CCC12C (some centres not stated),-12,.,4,0
CCn1nc(CCC(=O)O)c2ccccc2c1=O,-9,2,-1,0
